According to PubChem BioAssay AID602330 (Sanford-Burnham Center for Chemical Genomics, 2012):
About 85 (4%) of roughly 1,900 compounds were called active. Cut-off read from the data, not from the text of the source: active = inhibition above about 40%; inactive = the rest. These entries were drawn from the full list.

Molecular target: 72 kDa type IV collagenase (Homo sapiens) (UniProt P08253)
Experiment: MMP-2 enzyme inhibition, confirmation, counter-screen for RPN11 inhibitor project, biochemical, fluorescence, single concentration (AID 602330);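 note: human MMP-2 activated beforehand with APMA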
Conditions: recombinant MMP-2, FRET peptide cleavage fluorescence; at 20 µM; hits give high values

Sequence of 72 kDa type IV collagenase (Homo sapiens) (P08253 whole entry, looked up): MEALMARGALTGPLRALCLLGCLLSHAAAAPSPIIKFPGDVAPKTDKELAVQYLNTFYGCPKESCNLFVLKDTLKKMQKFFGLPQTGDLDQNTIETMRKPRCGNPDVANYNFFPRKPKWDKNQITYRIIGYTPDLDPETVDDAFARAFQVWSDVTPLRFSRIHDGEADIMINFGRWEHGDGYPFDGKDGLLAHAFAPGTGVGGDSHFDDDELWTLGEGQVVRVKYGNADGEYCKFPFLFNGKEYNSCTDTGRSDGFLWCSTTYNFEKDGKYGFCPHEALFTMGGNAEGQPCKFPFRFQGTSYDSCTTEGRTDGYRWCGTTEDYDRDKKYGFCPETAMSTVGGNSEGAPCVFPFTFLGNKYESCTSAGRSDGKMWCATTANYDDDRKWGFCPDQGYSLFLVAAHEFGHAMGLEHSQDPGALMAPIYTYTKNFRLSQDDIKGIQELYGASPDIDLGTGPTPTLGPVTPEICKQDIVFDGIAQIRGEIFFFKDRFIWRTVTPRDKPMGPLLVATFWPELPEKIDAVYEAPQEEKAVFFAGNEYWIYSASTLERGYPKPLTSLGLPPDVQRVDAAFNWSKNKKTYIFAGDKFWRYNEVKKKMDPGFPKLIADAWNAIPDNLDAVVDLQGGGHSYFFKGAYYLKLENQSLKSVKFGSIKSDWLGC

Structure (SMILES) | inhibition
CCN1CCCC1CNC(=O)c1cc2c(=O)n(C)c3ccccc3c2n1C (configuration not stated) | 5.3% (inactive)
O=C1NC(=O)C2C1C(c1ccc([N+](=O)[O-])cc1)=NN2Cc1ccccc1 (configuration not stated) | -11.1% (inactive)
CCOc1ccc(NC(=O)c2ccc(NC(=O)COC(=O)c3ccc(NC(=O)CC#N)cc3)cc2)cc1 | 10.8% (inactive)
CC(=O)Nc1ccccc1Sc1ccc2c3c(cccc13)C(=O)N(c1ccc(C)cc1)C2=O | -23% (inactive)
C/C(=N/Nc1nc(-c2ccccc2)c(CC(=O)O)s1)c1ccccc1 | 4.1% (inactive)
CCNCc1cc2cc(C)ccc2[nH]c1=O | -21.9% (inactive)
C=CC[n+]1c(-c2ccc(C)cc2)csc1NNC(=O)Nc1ccccc1 | 26% (inactive)
CCC/C=C(\CCC)C(NC(=O)Cc1ccccc1)c1ccc(C(=O)OC)cc1 (configuration not stated) | -6.21% (inactive)
Cc1ccc(NC(=O)CN2CCc3ccccc3C2)cc1 | -29.5% (inactive)
Cc1cc(OCC(=O)Nc2nccs2)c2c(C)c(C)c(=O)oc2c1 | 0.79% (inactive)
CC(=O)/C(=N\Nc1ccc(Cl)cc1Cl)Sc1cccc2cccnc12 | -27.9% (inactive)
C=CC1=C(C(=O)O)N2C(=O)[C@@H](NC(=O)/C(=N/OCC(=O)O)c3csc(N)n3)[C@H]2SC1 | 35.4% (inactive)
CCN(CC)C(=O)CSc1nc2ccccc2n1CC(=O)N1CCN(c2ccccc2OC)CC1 | 8.93% (inactive)
CCN1CCN(c2cc3nc(C)n(Cc4ccccc4)c(=O)c3cc2NC(=O)c2ccccc2F)CC1 | -12.5% (inactive)
O=C(O)c1ccc(NN=CC2=C(N3CCOCC3)/C(=C/c3ccccc3)CC2)cc1 | -0.54% (inactive)
Cc1oc2c(C)c3oc(=O)c(CC(=O)N[C@@H](CC(C)C)C(=O)N[C@@H](Cc4ccccc4)C(=O)O)c(C)c3cc2c1C | -12.8% (inactive)
COc1ccc2[nH]c(=O)c(-c3noc(-c4ccc(F)cc4)n3)cc2c1 | -20.1% (inactive)
COc1cccc(NC(=O)C(C)Oc2ccccc2)c1 (configuration not stated) | -39.6% (inactive)
COc1cccc(/C=C(/CC(=O)Nc2ccc(N3CCOCC3)cc2)c2nc3ccccc3s2)c1 | 30.2% (inactive)
COc1cc(/C=C2/SC(=S)N(Cc3ccccc3)C2=O)cc(OC)c1O | -7.17% (inactive)
Cc1c(N=Nc2ccc(N(C)C)cc2)c(=O)n(-c2ccccc2)n1C | -25.6% (inactive)
N#Cc1c(-c2cccs2)nc(SCC(=O)c2ccc(Br)cc2)[nH]c1=O | 47% (active)
